Data on 100 compounds can be found in PubChem BioAssay AID1946 (Johns Hopkins Ion Channel Center, 2009).

Each structure is given as a SMILES string. Among all 2,400 compounds or so, about 180 (7.5%) were called active. This is one part of a sample in which actives are shown more often than they occur. Values without a mark were called inactive.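 The calls were made as follows: active = readout below zero, meaning a drop past 3 SD under the dofetilide-free negative control mean; inactive = the rest.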

The target of this test is Potassium voltage-gated channel subfamily KQT member 2 (Rattus norvegicus) (UniProt O88943). In words: rat KCNQ2 channel inhibition by compounds alone, confirmation, counter-screen for hERG block protector project, cell-based, CHO, FluxOR thallium flux (AID 1946). As to conditions: CHO-KCNQ2 cells, FluxOR thallium flux fluorescence; at 10 µM; active compounds read low; zero marks the 3-SD hit cutoff.
Sequence of Potassium voltage-gated channel subfamily KQT member 2 (Rattus norvegicus) (O88943 whole entry, looked up): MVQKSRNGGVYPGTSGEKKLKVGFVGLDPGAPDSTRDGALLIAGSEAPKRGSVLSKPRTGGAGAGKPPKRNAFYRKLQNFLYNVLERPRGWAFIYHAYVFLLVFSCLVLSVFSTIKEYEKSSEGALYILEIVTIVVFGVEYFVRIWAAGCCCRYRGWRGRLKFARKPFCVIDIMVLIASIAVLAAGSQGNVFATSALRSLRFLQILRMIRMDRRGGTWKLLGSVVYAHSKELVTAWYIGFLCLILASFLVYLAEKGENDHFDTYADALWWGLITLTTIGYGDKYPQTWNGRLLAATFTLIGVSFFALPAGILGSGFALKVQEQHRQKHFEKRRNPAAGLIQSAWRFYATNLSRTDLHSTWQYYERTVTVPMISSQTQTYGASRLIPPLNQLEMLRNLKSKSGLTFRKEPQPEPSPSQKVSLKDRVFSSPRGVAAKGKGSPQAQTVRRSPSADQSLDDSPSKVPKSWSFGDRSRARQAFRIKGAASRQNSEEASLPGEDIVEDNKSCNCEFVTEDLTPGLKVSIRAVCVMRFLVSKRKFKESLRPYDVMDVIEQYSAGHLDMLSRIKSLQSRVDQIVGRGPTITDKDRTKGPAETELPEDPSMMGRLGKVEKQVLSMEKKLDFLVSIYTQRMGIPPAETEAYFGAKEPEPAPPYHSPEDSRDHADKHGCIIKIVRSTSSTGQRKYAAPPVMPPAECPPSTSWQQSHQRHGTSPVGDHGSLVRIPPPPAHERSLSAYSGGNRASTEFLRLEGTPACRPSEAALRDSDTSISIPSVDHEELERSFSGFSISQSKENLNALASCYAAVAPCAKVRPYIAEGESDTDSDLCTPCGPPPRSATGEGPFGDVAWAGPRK
Take `CC(C)(C)OC(=O)NCCCC(CCCNC(=O)OC(C)(C)C)C(=O)O`: the activity change vs negative control was -1.1% (active).
As for `COC(=O)C1=NN(C(=O)c2cccc(Br)c2)C(O)(c2ccc(Cl)cc2)C1` (stereo not given), the activity change vs negative control is 158%.
Consider `C/C(=N\NC(=O)CSc1nc2ccccc2o1)c1ccc(O)cc1`, for which the activity change vs negative control was -1.7% (active).
Take `CCc1cc2c(=O)n(CCC(C)C)c(=S)[nH]c2s1`: the activity change vs negative control is 83.4%.
For `COc1cc(/C=C/C(=O)O)ccc1OS(=O)(=O)c1cc(C)ccc1C`, the activity change vs negative control was 13.1%.
To `O=C(CCC1CCCC1)NNC(=O)c1cccc(Cl)c1` belongs 39.5%; to `S=c1[nH]cnc2scc(-c3ccccc3)c12`, 74.3%; to `CN(C)Cc1c(C(=O)N/N=C/c2ccccc2OCc2c(F)cccc2Cl)nnn1-c1nonc1N`, -0.5% (active).
With `O=C(NC(=S)N1CCCC1)c1ccc(Cl)cc1`, the activity change vs negative control was 26.1%.
In the case of `NC(=O)CSc1nc2ccccc2c(=O)n1CCc1ccccc1`, the activity change vs negative control was 7.8%.
`Cc1cccc(C(=O)NNC(=S)NC(=O)c2ccccc2)c1`: the activity change vs negative control was 26.9%.
The result for `CCCN1C(=O)/C(=C/c2ccc3c(c2)OCO3)NC1=S` reads 19.4%; that for `CC(=O)c1cccc(NC(=O)NCc2cccs2)c1`, 8.1%.
The result for `Cc1ccc(C(=O)Nc2sc3c(c2C(=O)O)CCCCC3)o1` reads -2.5% (active).
The result for `CC[C@@H](C(=O)[C@@H](C)[C@@H](O)[C@H](C)CCc1ccc(C)c(O)c1C(=O)O)[C@H]1O[C@](CC)([C@H]2CC[C@](O)(CC)[C@H](C)O2)C[C@@H]1C` reads 169%; that for `COc1cc(C(=O)Nc2ccc(O)cc2C(=O)O)ccc1OC(C)=O`, 3.8%; that for `Cc1ccc(/C=N/NC(=O)c2cc(-c3ccncc3)nc3ccccc23)o1`, 2.6%.
For the compound `Cc1ccc(-c2nc3ccc(Cl)cc3c(=O)n2O)cc1`, the activity change vs negative control was 118%.
The result for `CCC(=O)Nc1nnc(-c2ccccn2)o1` reads -0.7% (active); that for `COc1ccc(C(=O)NC(=S)N(Cc2ccccc2)Cc2ccccc2)cc1`, 51.4%.
As for `O=C(Nc1ccc(Cl)c(-c2nc3ccccc3[nH]2)c1)c1cccnc1`, the activity change vs negative control was -19.3% (active).
With `CCOC(=O)C(=CNc1ccc(N2CCOCC2)cc1)C(=O)OCC`, the activity change vs negative control was 29.7%.
For the compound `S=c1[nH]nc(-c2n[nH]c3c2CCC3)n1/N=C/C=C/c1ccccc1`, the activity change vs negative control is -4.8% (active).
Turning to `COc1ccccc1CC(=O)Nc1ccc(OC)c(OC)c1`, the activity change vs negative control was 9.2%.
The result for `O=C(COc1ccc2ccccc2c1Br)Nc1cccnc1` reads 0.9%; that for `O=C(NNC(=S)NC(=O)c1sc2ccccc2c1Cl)c1ccc(Cl)cc1`, 32.9%.
The result for `COc1ccc(/C=C/C(=O)NC(=S)NNC(=O)c2cccs2)cc1` reads 6.5%; that for `Cc1ccc(NC(=O)c2ccc(CNS(=O)(=O)c3cccc(C(F)(F)F)c3)cc2)cc1`, 8.1%.
Consider `CCCOc1ccc(C2NC(=S)NC(c3ccccc3)=C2C(=O)Nc2ccc(C)cc2)cc1OC` (stereo not given), for which the activity change vs negative control was 15.3%.
As to `CCC1(c2ccc(Cl)cc2)NC(=S)N(c2ccccc2)N1` (stereo not given), the activity change vs negative control was 108%.
As to `O=C(NC(=S)NNC(=O)c1cccs1)c1ccc(Br)o1`, the activity change vs negative control is 18.8%.
To `C=CCSc1nc2sc3c(c2c(=O)n1CC)CCc1ccccc1-3` belongs 35%; to `CC(=O)OCC1O[C@@H](O[C@@H]2C[C@H]3C(C)(C)[C@H](OC(C)=O)CC[C@]3(C)[C@H]3CC[C@]45C[C@]4(CC[C@H]5[C@@H](C)C[C@@H](O)[C@H](O)C(C)(C)O)[C@@]32C)[C@H](O)[C@@H](O)[C@@H]1O` (stereo not given in full), 32.4%; to `C/C(=C/CCC(C)[C@H]1CC[C@@]2(C)C3=C(CC[C@]12C)[C@@]1(C)CCC(=O)C(C)(C)[C@@H]1CC3)C(=O)O` (stereo not given in full), -13.3% (active).
In the case of `Cc1ccccc1NC(=O)CN1C(=O)S/C(=C\c2ccc(-c3cc(C(=O)O)ccc3C)o2)C1=O`, the activity change vs negative control is 10.7%.
With `CC(NC(=O)c1ccc(F)cc1)c1ccc2c(c1)CCCC2` (stereo not given), the activity change vs negative control is 55.5%.
With `CCc1ccc(NC(=O)C(=O)NNC(=O)c2ccc(OC)cc2)cc1`, the activity change vs negative control was 122%.
To `O=C(NC(=S)N1CCCCCC1)c1ccc(Cl)cc1Cl` belongs 30.8%; to `O=c1c(-c2cccc3ccccc23)[n+]([O-])c2ccccc2n1O`, 27.4%.
With `CC(NC(=O)c1ccncc1)C(C)(C)C` (stereo not given), the activity change vs negative control was 32.4%.
Take `COc1ccc(NC(=S)NC(=O)c2csnn2)cc1`: the activity change vs negative control was 81.7%.
To `Cc1cc2ccccn2c1C(=S)NC(=O)c1ccccc1` belongs 68.1%; to `CC(=O)c1ccc(N2CCN(C(=O)Cc3ccccc3)CC2)c(F)c1`, -0.2% (active).
To `CCOc1ccc(S(=O)(=O)N2CCN(Cc3ccc4c(c3)OCO4)CC2)cc1C` belongs -5.7% (active); to `Cc1ccccc1NC1=NC(=S)N(c2ccccc2)C12CCCCC2`, 39.1%.
To `COc1cccc(C(=O)NNC(=O)C(=O)Nc2ccc(C)c(Cl)c2)c1` belongs 98.2%; to `COC(=O)CNC(=S)NC(=O)c1ccc(C(C)(C)C)cc1`, 1.6%; to `COc1ccccc1C(=O)NNC(=O)C(=O)Nc1cccc(Cl)c1C`, 160%.
`CCCOc1ccc(C(=O)NNC(=S)NC(=O)c2cccs2)cc1`: the activity change vs negative control is -12.7% (active).
For the compound `CN(C(=O)CSc1ncnc2sc(-c3ccccc3)cc12)C1CCS(=O)(=O)C1` (stereo not given), the activity change vs negative control is 94.7%.
As to `O=C(CN1C(=O)S/C(=C\c2cccs2)C1=O)Nc1ccc(O)c(C(=O)O)c1`, the activity change vs negative control was 7.9%.
As to `CCOc1ccc(/C=C2/SC(=O)NC2=S)cc1`, the activity change vs negative control is 111%.
To `C=CCn1c(SCC(N)=O)nc2scc(-c3ccc(C)o3)c2c1=O` belongs 33%.
The result for `NC(=O)C1CCN(C(=O)c2cc3c(s2)CCCC3)CC1` reads 41.4%; that for `CCC(C)N(C(=O)CSc1nnc(NC(C)C)s1)C1CCS(=O)(=O)C1` (stereo not given), -0.9% (active).
The result for `Cc1ccc(NC(=O)CSc2nnc(-c3cccnc3)n2-c2ccc(C)cc2)cc1` reads 12.3%; that for `Cc1cccc(NC(=S)NC(=O)c2ccc(Br)o2)c1`, 69.7%; that for `Cc1nnc(NC(=O)C2CCCN(S(=O)(=O)c3ccccc3C(F)(F)F)C2)s1` (stereo not given), 19.4%.
`O=C(NC(=S)Nc1ccccn1)c1cc(-c2ccccc2)nc2ccccc12`: the activity change vs negative control is 19.4%.
With `COc1ccc(COC(=O)C2CCN(S(=O)(=O)c3cccs3)CC2)cc1`, the activity change vs negative control is 9.3%.
`CCCCNC(=S)NC(=O)c1ccc([N+](=O)[O-])cc1`: the activity change vs negative control is 46.5%.
As for `CCN(CC)CCCNC(=O)c1cn(-c2cccc(OC)c2)c(=O)c2ccccc12`, the activity change vs negative control is -4% (active).
In the case of `COCCn1c(=S)[nH]c2sc3c(c2c1=O)CCC(C)C3` (stereo not given), the activity change vs negative control is 81%.
Turning to `CC(Oc1ccc(Br)cc1Br)C(=O)Nc1cccnc1` (stereo not given), the activity change vs negative control was 7.4%.
To `COc1cccc(-n2nc(C(=O)O)c3ccccc3c2=O)c1` belongs 25.1%; to `O=C(COc1ccccc1)NC(=S)N1CCc2ccccc21`, 25.7%.
Turning to `Cc1cccc(C(=O)NC(=S)NNC(=O)COc2c(C)cccc2C)c1`, the activity change vs negative control was -13.3% (active).
Turning to `O=C(NC(=S)Nc1ccccc1)c1ccc(Br)o1`, the activity change vs negative control is 34.7%.
For `Cc1nc(NCc2cccnc2)c2c3c(sc2n1)CC(C)CC3` (stereo not given), the activity change vs negative control was 49.7%.
For `Cc1cccc2nc(-c3cccnc3)c(NCCC(C)C)n12`, the activity change vs negative control is -23.5% (active).
To `O=c1[nH]c(C(Cl)(Cl)Cl)nc2ccc3ccccc3c12` belongs 37%.
On to `Cc1ccc(C(=O)NNc2cc(N3CCCC3)nc(N3CCCC3)n2)cc1`, for which the activity change vs negative control was 39.7%.
To `Cc1c(/C=C2\SC(=O)N(CC(=O)Nc3ccc4c(c3)OCO4)C2=O)c2ccccc2n1C` belongs 8%; to `O=C(NC(=S)Nc1ncc(Br)cc1Br)c1ccccc1`, 28.8%.
On to `O=C(Nc1nnc(-c2ccc3c(c2)CCCC3)o1)C1COc2ccccc2O1` (stereo not given), for which the activity change vs negative control is 28%.
To `Cc1cc(C)c2nc(NC(=O)CN3C(=O)NC4(CCCC4)C3=O)sc2c1` belongs 18.8%; to `O=c1ccn(Cc2ccc(F)cc2)c2ccnc(C(F)(F)F)c12`, -1.9% (active); to `CCc1c(C)sc(NC(=O)CN2CCN(C(=O)c3ccco3)CC2)c1C(=O)OC`, 44.4%.
On to `Cc1ccc(C(=O)Nc2nc3ccccc3c(=O)s2)cc1`, for which the activity change vs negative control is 22.4%.
The result for `COc1ccc(C(=O)CC(=O)C(=O)Nc2ccccc2C(F)(F)F)cc1` reads 36.8%; that for `CC(C)(C)c1cc(C(=O)NNC(=O)c2ccc(Cl)cc2)no1`, 53.5%; that for `CN(C)c1oc(-c2ccccc2)nc1C#N`, -1.7% (active).
With `Cc1cccc(C(=O)NC(=S)N(C)C2CCCCC2)c1`, the activity change vs negative control is 46.3%.
To `O=C(CN1CCCCCC1)Nc1ccc(Oc2ccccc2)cc1` belongs 3.4%; to `O=C(c1csc(Nc2ccccc2Cl)n1)N1CCCC1`, 0%.
For `COCC(=O)Nc1cc(C)cn(Cc2c(F)cccc2Cl)c1=O`, the activity change vs negative control is -0.6% (active).
As to `CCN(C(=S)NC(=O)c1ccccc1Br)C1CCCCC1`, the activity change vs negative control is 93.4%.
As to `Cc1ccc(NC(=O)CSc2nnc(C3CC3)n2CC2CCCO2)c(C)c1` (stereo not given), the activity change vs negative control was -4.1% (active).
On to `CC(=O)c1ccc(S(=O)(=O)NCc2ccc(C(=O)N(C)CC(=O)Nc3cccc(F)c3)cc2)cc1`, for which the activity change vs negative control was 5.5%.
Turning to `COc1cc(OC)cc(C(=O)NC(=S)N(Cc2ccccc2)C(C)C)c1`, the activity change vs negative control is 45.9%.
To `O=C(CSc1nnc(NC(=O)c2ccc(S(=O)(=O)N3CCOCC3)cc2)s1)Nc1ccccc1C(F)(F)F` belongs 15.7%; to `C=CCn1c(O)c(N=NC(=S)Nc2ccc(OC)c(Cl)c2)c2ccccc21`, 18.3%; to `Oc1c(Br)cc(Br)cc1C=Nc1cccc2ncccc12`, 52.3%.
With `CCOC(=O)c1cnn(-c2nc(SC)nc3sc4c(c23)CCCC4)c1N`, the activity change vs negative control was 5.9%.
`O=C(NC(=S)Nc1cccc(Cl)c1N1CCCCC1)c1cccs1`: the activity change vs negative control was 1.9%.
As for `CCCCOc1ccc(-c2c(C#N)c(N)[nH]c(=S)c2C#N)cc1`, the activity change vs negative control is 21.3%.
To `COCCNC(=O)C(c1ccc(C)o1)N(Cc1ccc(OC)cc1)C(=O)Cn1nnc2ccccc21` (stereo not given) belongs 33.6%; to `C/C(=N\NC(N)=S)c1cccnc1`, -3.2% (active); to `CCCCCC/C(C)=C1/SC(=S)NC1=O`, 94.1%.
As to `COc1ccc(C(=O)NNC(=O)C(=O)NC2CCCCC2)cc1`, the activity change vs negative control is 20.2%.
